Measured values published in PubChem BioAssay AID2275 (Broad Institute, 2010).
The whole screen tested about 30,000 compounds, of which about 190 (0.63%) were called active. This is one part of a sample in which actives are shown more often than they occur. Values without a mark were called inactive. No stated cut-off is given here; in the data, active means viability loss activity score above about 50%; inconclusive means no clear call, values can overlap the other calls; inactive means below about 35%.

Test: BJeLR cell viability loss, primary screen, luminescence, CellTiterGlo ATP (AID 2275);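 further: higher score means fewer live cells and less ATP luminescence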
Conditions: BJeLR fibroblasts viability, 48 h, hits give high values, HRASV12, hTERT and SV40 LT/ST transformed, concentration not given here

Question: Which viability loss activity score does the source give for `COc1ccc(/C=C2\SC(=O)N(c3ccc(C)cc3)C2=O)cc1` here?
Answer: -2.92%

Question: With `CCN1C(=O)c2cccc3c(NC(=S)NC(=O)c4ccccc4)ccc1c23` as the molecule, how does the viability loss activity score read?
Answer: 2.04%

Question: Which viability loss activity score does the source give for `Cc1cccc(C(=O)Nc2ccc(NC(=O)c3ccco3)cc2)c1` here?
Answer: 0.303%

Question: For `CC(C)Nc1ccc(-n2nc3ccccc3[n+]2[O-])cc1`, which viability loss activity score is on record?
Answer: 2.31%

Question: Which viability loss activity score does the source give for `Cc1ccc(-n2nnnc2-c2cnn(-c3ccccc3)c2C)cc1` here?
Answer: -4%

Question: For `CN1/C(=C/C(=S)C(C)(C)C)Sc2ccccc21`, which viability loss activity score is on record?
Answer: 0.712%

Question: For `CCOC(=O)C1CCN(C(=O)CN2C(=O)c3ccccc3C2=O)CC1`, which viability loss activity score is on record?
Answer: -3.08%

Question: Which viability loss activity score does the source give for `O=C1CSC(c2ccc(Cl)cc2)N1Nc1nc(Nc2ccccc2)nc(N2CCCCC2)n1` (centres undefined) here?
Answer: -7.31%

Question: Which viability loss activity score does the source give for `O=C(Nn1cnc2ccccc2c1=O)c1ccccc1` here?
Answer: 3.68%

Question: For `COc1ccc(S(=O)(=O)N(C)C[C@H]2Oc3ccc(N(C)C)cc3C(=O)N([C@@H](C)CO)C[C@@H]2C)cc1`, which viability loss activity score is on record?
Answer: 0.729%

Question: With `COCC(=O)NCc1nn(-c2ccccc2)nc1C` as the molecule, how does the viability loss activity score read?
Answer: 1.49%

Question: Which viability loss activity score does the source give for `O=C(c1ccccc1)c1cnn(-c2ccc(Cl)cc2)n1` here?
Answer: 14.6%

Question: For `C=CCn1c(SCc2ccc(C(=O)O)cc2)nnc1-c1cccc(OC)c1`, which viability loss activity score is on record?
Answer: -6.6%

Question: With `O=C(CC(O)(c1ccccc1)C(F)(F)F)c1ccccc1` (centres undefined) as the molecule, how does the viability loss activity score read?
Answer: -2.63%

Question: For `O=C1c2ccccc2C(=O)N1CCCC(=O)n1ccc2ccccc21`, which viability loss activity score is on record?
Answer: -4.38%

Question: Which viability loss activity score does the source give for `COC(=O)c1ccccc1Oc1c(F)c(F)nc(N2CCOCC2)c1F` here?
Answer: 2.06%

Question: Which viability loss activity score does the source give for `CCOc1cc(CNc2ccc(OC)cc2)ccc1OCC(=O)NC(C)(C)C` here?
Answer: -0.358%

Question: For `CC(C)(C)c1cc(C(=O)Oc2ccc(Cl)cc2)n(Cc2ccccc2)n1`, which viability loss activity score is on record?
Answer: 4.03%

Question: With `Cc1oc2cc(Br)c(OC(=O)c3ccco3)cc2c1C(=O)OC(C)C` as the molecule, how does the viability loss activity score read?
Answer: -1.39%

Question: With `COc1cc2c(cc1OC)C1CN3CCc4cc(OC)c(OC)cc4C3CN1CC2` (centres undefined) as the molecule, how does the viability loss activity score read?
Answer: 18.2%

Question: With `O=C(O)CSc1nnc(COc2ccc(Cl)cc2)n1-c1ccc(Br)cc1` as the molecule, how does the viability loss activity score read?
Answer: 0.406%

Question: For `CC(C)c1ccc(S(=O)(=O)N2CCN(S(=O)(=O)c3ccc(C(C)C)cc3)C(C)C2)cc1` (centres undefined), which viability loss activity score is on record?
Answer: 4.1%

Question: Which viability loss activity score does the source give for `Nc1cc(=O)[nH]c2nnc(SCc3ccc(Br)cc3)n12` here?
Answer: -1.86%

Question: With `O=C(CSc1ccccn1)NCc1ccccc1` as the molecule, how does the viability loss activity score read?
Answer: -3.11%
